ATXN2 expr inh = Primary qHTS for Inhibitors of ATXN expression | HEK-293 ATXN2-luciferase reporter, luminescence, 24 h | Potency, µM (top dose mostly 57 µM), for the others: top-dose activity change, negative = inhibition, most hits filed as inhibitors | 0.72% of 360,000 active | AID 1745845, 2022; further: potency means the concentration at half of the fitted maximal effect; on the % scale 0 is the no-effect control and ±100 the full control effect; nearly all actives have a fitted effect of over 55% in size
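ATXN2-luciferase reporter cells (luciferase flanked by upstream and downstream ATXN2 gene portions) were treated 24 h at 37 °C with compounds at up to 57 uM. SteadyGlo luminescence gave expression; GF-AFC fluorescence gave viability.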
IL1B secr inh = qHTS for Inhibitors of Inflammasome Signaling: IL-1-beta AlphaLISA Primary Screen; THP-1 LPS/ATP IL-1B secretion, AlphaLISA, 16 h; hits give low values; activity change, % at 57.5 µM; 4.7% of 360,000 active; in the data active means activity change below about -50%; inconclusive means mostly about -30% to -49%; further: on the % scale 0 is the no-effect control and ±100 the full control effect
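THP-1 cells pretreated 1 hr with compounds (up to 57.5 uM final), then stimulated with LPS (250 ng/mL final) plus ATP (1.25 mM final); secreted IL-1B measured by AlphaLISA after 16 hr, decreased signal indicating inhibition.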
ATXN viability = Viability Counterscreen for Primary qHTS for Inhibitors of ATXN expression; S2 cells (HEK-293 line with an ATXN2-luciferase reporter) viability, CellTiter-Fluor protease fluorescence, 24 h; 0.49% of 400,000 active; AID 651635, 2014; Potency, µM (series often up to 56.7 µM), actives largely listed as cytotoxic; further: potency means the concentration at half of the fitted maximal effect; nearly all actives have a fitted effect of over 40% in size
TGFb SMAD3 inh = qHTS for Inhibitors of TGF-b; Potency, µM (top dose mostly 46.1 µM), inactives show at the highest dose activity, negative = inhibition, usual class: inhibitors; 1.2% of 410,000 active; HepG2 CAGA-GFP TGF-b/SMAD3 reporter, GFP fluorescence, 18 h; TGF-beta stimulated, 500 pg/mL final; AID 588855, 2011; further: potency means the concentration at half of the fitted maximal effect; on the % scale 0 is the no-effect control and ±100 the full control effect; nearly all actives have a fitted effect of over 65% in size
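Per well, imaged GFP fluorescence of HEPG2 CAGA-GFP cells gives the signal; cells get compound, then TGF-beta (500 pg/mL final), 18 h at 37 degrees C; %Activity versus -TGF-beta and +DMSO controls.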
HepG2 tox = qHTS for Inhibitors of TGF-b: Cytotox Counterscreen | HepG2 CAGA-GFP viability, ATP luminescence, 18 h | Potency, µM (top dose mostly 46.1 µM), inactives show at the top dose activity change, negative = cytotoxicity, actives largely listed as cytotoxic | 0.76% of 410,000 active; further: potency means the concentration at half of the fitted maximal effect
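HepG2 CAGA-GFP cells (1000/well, DMEM with 1% FBS) received compound, then TGF-beta at 500 pg/mL final, and were incubated 18 hours at 37 degrees C. Viability was read by CellTiter-Glo luminescence. Media-only wells were set as complete cell-killing and DMSO as no toxicity.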
An asterisk follows results filed as active. An excerpt weighted towards active compounds, which were near 5.7% of everything screened. Unless noted, the call rests on the fitted dose curve; in most records, active means well fitted curve in the direction sought with a large enough effect; inconclusive means small, poorly fitted or top-dose-only effect, or another doubt; inactive means no such curve, though single readings can be large; an effect the other way counts as inactive or inconclusive.

Results for CCCN(C(=O)c1cc2c(=O)n(CC)c3ccccc3c2s1)c1ccccc1F ?
ATXN2 expr inh: -8%; ATXN viability: inactive; TGFb SMAD3 inh: -3%; HepG2 tox: -20%

How did CCN(c1ccccc1)S(=O)(=O)c1ccc(C(=O)N(CCCN(C)C)c2nc3cc4c(cc3s2)OCO4)cc1 do in these assays?
ATXN2 expr inh: inconclusive; IL1B secr inh: -57*; ATXN viability: inactive; TGFb SMAD3 inh: 22µM*; HepG2 tox: -108%

How did CC(Sc1ncnc2sc(-c3ccccc3)cc12)C(N)=O (stereo not drawn) do in these assays?
ATXN2 expr inh: 3%; IL1B secr inh: -13; ATXN viability: inactive; TGFb SMAD3 inh: 13%; HepG2 tox: -7%

How did CCOc1ccc(NC(=O)C(=O)c2cc(C)n(-c3cc(C)cc(C)c3)c2C)cc1 do in these assays?
ATXN2 expr inh: -8%; ATXN viability: inactive; TGFb SMAD3 inh: 14%; HepG2 tox: -25%

How did Cc1ccc(S(=O)(=O)N(C)Cc2nc(-c3ccccc3)oc2C)cc1 do in these assays?
ATXN2 expr inh: -18%; ATXN viability: inconclusive; TGFb SMAD3 inh: -14%; HepG2 tox: -4%

How did COc1ccc(-n2c(C)cc(C3=NNC(=NC4CC4)SC3)c2C)cc1 do in these assays?
ATXN2 expr inh: 7%; IL1B secr inh: inconclusive; ATXN viability: inactive; TGFb SMAD3 inh: inconclusive; HepG2 tox: -47%

How did Cc1cc(C=c2sc3nc4ccccc4n3c2=O)c(C)n1-c1ccccc1 do in these assays?
ATXN2 expr inh: 0.24µM*

Results for COC(=O)c1cccc(Nc2c3c(nc4ccccc24)CCC3)c1 ?
ATXN2 expr inh: -31%; IL1B secr inh: -98*; ATXN viability: inactive; TGFb SMAD3 inh: -27%; HepG2 tox: -29%

What do the screens show for `CCOc1ccccc1C(=O)N(Cc1ccc(N(C)C)cc1)Cc1ccco1`?
HepG2 tox: -37%

What do the screens show for `CCCCn1nnnc1C(c1ccccc1)N1CCN(c2ncccc2C(F)(F)F)CC1` (stereo not drawn)?
ATXN2 expr inh: inconclusive; IL1B secr inh: -51*; ATXN viability: inconclusive

What do the screens show for `O=C(CCl)Nc1cc(S(=O)(=O)N2CCCCCC2)ccc1Cl`?
ATXN2 expr inh: inconclusive; IL1B secr inh: -101*; ATXN viability: 18µM*; TGFb SMAD3 inh: 3%; HepG2 tox: -14%

How did CN(C)CCCNc1cc(-c2ccccc2)nc2cc(-c3cccc(F)c3)nn12 do in these assays?
IL1B secr inh: -88*; ATXN viability: inconclusive; TGFb SMAD3 inh: inconclusive; HepG2 tox: -93%

What do the screens show for `CCOC(=O)c1sc(NC(=O)c2c(-c3ccccc3)c(-c3ccccc3)nn(C)c2=O)nc1C`?
TGFb SMAD3 inh: 0%; HepG2 tox: 6%

What do the screens show for `COc1ccc(S(=O)(=O)NCc2ccncc2)cc1NC(=O)c1ccc(Cl)cc1`?
ATXN2 expr inh: inconclusive; IL1B secr inh: -67*; ATXN viability: inactive; TGFb SMAD3 inh: -17%; HepG2 tox: -11%

Results for Cc1ccc(OCCN2C(=O)C(=O)c3cc(C)ccc32)cc1 ?
ATXN2 expr inh: -3%; IL1B secr inh: 120; ATXN viability: inconclusive; TGFb SMAD3 inh: 7%; HepG2 tox: -2%

How did O=C(CCn1c(=O)c2cccn2c2cccnc21)N1CCN(c2ccccc2F)CC1 do in these assays?
TGFb SMAD3 inh: -17%; HepG2 tox: -1%

What do the screens show for `O=C(NC1CC1)C1CCN(Cc2cnn(-c3ccccc3)c2-n2cccc2)CC1`?
IL1B secr inh: -1; TGFb SMAD3 inh: -22%; HepG2 tox: 22µM*

How did CCCOc1ccc(-c2nc(N3CCN(C)CC3)c3ccccc3n2)cc1 do in these assays?
ATXN2 expr inh: 4%; IL1B secr inh: -20; ATXN viability: inactive; TGFb SMAD3 inh: inconclusive; HepG2 tox: -55%

Results for Cn1nnnc1SCCCNCc1ccccc1OCc1ccc(F)cc1 ?
ATXN2 expr inh: -23%; ATXN viability: inactive; TGFb SMAD3 inh: -6%; HepG2 tox: -11%

What do the screens show for `CN1CCN(CC(=O)N2CCn3c4c(c5cc(C6CCCCC6)ccc53)CCCC42)CC1` (stereo not drawn)?
ATXN2 expr inh: inconclusive; IL1B secr inh: -121*; ATXN viability: inconclusive; TGFb SMAD3 inh: inconclusive; HepG2 tox: -86%

Results for COc1cc(C(=O)ONC(=O)c2ccc(OC(F)F)cc2)cc(OC)c1OC ?
ATXN2 expr inh: -27%; IL1B secr inh: -67*; ATXN viability: inactive; TGFb SMAD3 inh: -3%; HepG2 tox: -15%

What do the screens show for `O=C(CSc1nc(-c2cccs2)nc2cc(=O)[nH]n12)Nc1ccccc1Cl`?
ATXN2 expr inh: 7%; ATXN viability: inactive; TGFb SMAD3 inh: -28%; HepG2 tox: -2%

What do the screens show for `CC1CCCC(NC(=O)c2ccc(COc3ccccc3)o2)C1C` (stereo not drawn)?
ATXN2 expr inh: -20%; IL1B secr inh: -73*; ATXN viability: inactive; TGFb SMAD3 inh: -14%; HepG2 tox: -10%

What do the screens show for `CCCCn1cnc2c(SCc3ccc(Br)cc3)nc(N)nc21`?
ATXN2 expr inh: -18%; IL1B secr inh: -84*; ATXN viability: inactive; TGFb SMAD3 inh: 18%; HepG2 tox: -23%

What do the screens show for `CCOC(=O)C1=C(CS(=O)(=O)c2ccc(C(C)(C)C)cc2)NC(=O)NC1c1cccc(OC)c1` (stereo not drawn)?
ATXN2 expr inh: -32%; ATXN viability: inactive; TGFb SMAD3 inh: inconclusive; HepG2 tox: -53%

What do the screens show for `NC(=O)CC(NC(=O)Cc1ccc(Br)cc1)c1ccc(NC2CCCC2)c([N+](=O)[O-])c1` (stereo not drawn)?
ATXN2 expr inh: 8.9µM*; IL1B secr inh: -6; ATXN viability: inconclusive; TGFb SMAD3 inh: 14%; HepG2 tox: 4%

Results for COc1ccc(C(=O)C=Cc2ccc(OCc3ccccc3)c(OC)c2)cc1OC ?
IL1B secr inh: -90*; ATXN viability: inactive; TGFb SMAD3 inh: 15%; HepG2 tox: -1%
